# In the library only some 12% were active in any assay of this set; here they are far more common.
# Sfp PPTase inh – qHTS Assay for Inhibitors of Bacillus subtilis Sfp phosphopantetheinyl transferase (PPTase). 4'-phosphopantetheinyl transferase ffp (Bacillus subtilis), Q9F4F7. 3.5% of 310,000 active. Biochemical Sfp PPTase activity, qHTS. Potency, µM, for inactives: largest response in the series, negative = inhibition, most hits filed as inhibitors;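 also: the enzyme is Sfp with the accession as filed and its product quenches rhodamine fluorescence; 0% = enzyme reaction without inhibitor and -100% = no enzyme wells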
#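 Buffer: 50 mM Hepes-Na pH 7.6, 10 mM MgCl2, 0.01% Nonidet P-40, 0.01% BSA. Enzyme 15 nM, pre-exposed to compound 15 min; substrates then added and fluorescence change tracked over 30 min.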
# HP1b chromo inh – HTS for Inhibitors of HP1-beta Chromodomain Interactions with Methylated Histone Tails. AID 540317, 2011. Potency, µM (doses to about 114 µM), inactives show at the top dose activity change, negative = inhibition, hits mostly inhibitors. 0.56% of 390,000 active. Chromobox protein homolog 1 (Homo sapiens), P83916. AlphaScreen HP1-beta / biotin-H3K9me3 peptide binding; also: nearly all actives have a fitted effect of over 70% in size
# Target sequence (P83916 whole entry, looked up): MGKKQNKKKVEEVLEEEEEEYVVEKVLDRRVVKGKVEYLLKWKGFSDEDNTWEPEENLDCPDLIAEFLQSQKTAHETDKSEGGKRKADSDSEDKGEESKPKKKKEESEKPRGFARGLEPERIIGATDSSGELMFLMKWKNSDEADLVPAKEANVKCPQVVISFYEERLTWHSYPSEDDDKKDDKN
#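 AlphaScreen: HP1-beta (50 nM) preformed 30 min with biotin-H3(1-18)K9me3 peptide (50 nM) in PBS pH 7.4, 0.01% Tween-20. Compound added for 30 min at RT, then streptavidin donor/nickel chelate acceptor beads (10 ug/mL) for 30 min.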
# BAZ2B inh – qHTS Assay for Inhibitors of BAZ2B. Potency, µM (titrated, usually from 114 µM), without a hit: top-dose activity change, negative = inhibition, usual class: inhibitors. AlphaScreen BAZ2B-H3K14Ac peptide displacement. 4.4% of 360,000 active. Bromodomain adjacent to zinc finger domain protein 2B (Homo sapiens), Q9UIF8; also: % is scaled to controls: 0 for no effect and ±100 for the full control effect; nearly all actives have a fitted effect of over 60% in size
#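 Inhibition is scored as reduced AlphaScreen emission. The BAZ2B/b-H3(5-23)K14Ac complex (50 nM each) in PBS pH 7.4, 0.01% Tween-20 meets compound (up to 110 uM) for 30 min at RT before bead addition.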
# G9a inh – qHTS Assay for Inhibitors of Histone Lysine Methyltransferase G9a; 8.8% of 350,000 active; Potency, µM (titrated, usually from 102 µM), for the others: at the highest dose activity, negative = inhibition, usual class: inhibitors; Histone-lysine N-methyltransferase EHMT2 (Homo sapiens), Q96KQ7; G9a H3K9 monomethylation, AlphaScreen, 2 h; AID 504332, 2011; also: % is scaled to controls: 0 for no effect and ±100 for the full control effect; nearly all actives have a fitted effect of over 75% in size
# Target sequence (Q96KQ7 913-1193 limits assumed): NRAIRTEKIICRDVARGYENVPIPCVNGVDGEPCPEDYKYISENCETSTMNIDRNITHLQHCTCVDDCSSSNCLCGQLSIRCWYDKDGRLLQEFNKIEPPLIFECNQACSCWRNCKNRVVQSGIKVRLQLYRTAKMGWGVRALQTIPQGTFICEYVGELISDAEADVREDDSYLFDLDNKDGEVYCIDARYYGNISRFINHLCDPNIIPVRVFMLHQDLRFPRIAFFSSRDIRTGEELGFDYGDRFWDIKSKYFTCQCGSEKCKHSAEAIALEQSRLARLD
#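 Compounds were preincubated with 20 nM G9a for 15 min, after which biotinylated H3K9 peptide (500 nM) and SAM (20 uM) started a 2 h room-temperature reaction. Monomethylated product was quantified by antibody-based AlphaScreen chemiluminescence.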
# PLK1 PBD block – qHTS for Inhibitors of PLK1-PDB (polo-like kinase 1 - polo-box domain): Primary Screen. 2.8% of 360,000 active. Potency, µM, inactives show max response, negative = inhibition, usual class: inhibitors. AID 720504, 2013. Plk1 PBD binding of FITC phosphopeptide, fluorescence polarization; also: series mostly up to about 57 µM; % is scaled to controls: 0 for no effect and ±100 for the full control effect; nearly all actives have a fitted effect of over 65% in size
# JMJD2A Tudor inh – qHTS Assay for Inhibitors of JMJD2A-Tudor Domain | 4.4% of 390,000 active | Lysine-specific demethylase 4A (Homo sapiens), O75164 | AlphaScreen JMJD2A-Tudor / H3K4me3 peptide binding | Potency, µM (doses to about 114 µM), without a hit: at the top dose activity change, negative = inhibition, actives largely listed as inhibitors; also: % is scaled to controls: 0 for no effect and ±100 for the full control effect; nearly all actives have a fitted effect of over 50% in size
# Numbers without * were called inactive; ? = inconclusive; . = not tested or not shown; [ ] = dose if it differs, or a comment. Calls follow the shape of the dose curve; as a rule, active = well fitted curve in the direction sought with a large enough effect; inconclusive = small, poorly fitted or top-dose-only effect, or another doubt; inactive = no such curve, though single readings can be large; an effect the other way counts as inactive or inconclusive. Potency is read from the fitted curve at half-maximal effect.
SMILES,Sfp PPTase inh,HP1b chromo inh,BAZ2B inh,G9a inh,PLK1 PBD block,JMJD2A Tudor inh
CN(C)C(=O)CCSC(SCCC(=O)O)c1cccc(/C=C/c2ccc3ccc(Cl)cc3n2)c1 (configuration not stated),?,.,.,7.2%[12.7 µM],.,.
O=C1Nc2ccccc2Nc2ncccc21,16.8%,43.6%,-30.2%,?,-1.6%,-5.4%
O=C(Nc1cccc(Cl)c1)NC1CCS(=O)(=O)C1 (configuration not stated),11.0%,12.1%,4.2%,11.2%,1.1%,-6.3%
O=C(c1ccccc1Br)N1CCN(Cc2ccc3c(c2)OCO3)CC1,11.9%,20.0%,-25.2%,9.2%,2.7%,-21.8%
Cc1cccc(OCc2nnc(N)s2)c1,6.1%,-10.1%,6.6%,-7.2%[59 µM],26.7µM*,?
O=C(COc1ccc2c(c1)OCO2)Nc1nccs1,16.4%,-1.7%,-17.2%,7.6%,-21.5%,-17.0%
O=C1CCCCC/C1=N/Nc1ccc(OCc2ccccc2)cc1,-8.7%,14.4%,?,31.6µM*,-2.4%,?
Cc1ccc(CN(Cc2ccco2)C(=O)c2cccc(C)c2)cc1,.,55.8%,40.7%,-13.5%[59 µM],.,-15.3%
O=C(CSc1ncccn1)NC(=O)NCc1ccco1,-7.9%,26.6%,.,-36.3%,-18.0%,-29.8%
O=C(Nc1ccc2c(c1)C(=O)OC2)c1ccccc1Cl,4.4%,14.3%,22.3%,50.1µM*,1.5%,-6.2%
COC(=O)CCCC1=CC2=C(c3ccccc3)C(=O)C(C)(OC(=O)C3CCCC3)C(=O)C2=CO1 (configuration not stated),-5.4%,.,.,.,.,.
COCCNC(=O)C1(C)CCN(C(=O)COc2ccc(Cl)cc2Cl)C1 (configuration not stated),.,.,.,.,-9.7%,.
COc1cc2c3nnc(-c4ccc(F)cc4)c-3cn(Cc3cccc(C)c3)c2cc1OC,7.6%,22.2%,2.4%,20.3%[59 µM],?,-20.0%
CCc1[nH]c(=S)c(C#N)c2c1CCCC2,?,?,-18.7%,3.16µM*,26.7µM*,14.1µM*
CC1CCN(S(=O)(=O)CCNC(=O)c2ccc(F)cc2)CC1,.,-0.7%,-2.1%,1.1%[0.501 µM],-5.7%,-7.9%
CCOC(=O)C1=C(C)OC(N)=C(C#N)C1c1cc2c(cc1[N+](=O)[O-])OCO2 (configuration not stated),0.7%,-14.1%,?,50.1µM*,-18.6%,?
CCOc1cc(C(=S)N2CCCC2)ccc1O,35.5µM*,?,8.3%,.,18.9µM*,-6.1%
CCCN(CC1CC1)C(=O)CSc1ncnc2sccc12,-49.2%,55.1%,1.8%,39.8µM*,-5.8%,-6.8%
C=CCSCC(N)C(=O)O (configuration not stated),-11.1%,.,.,.,.,.
C=CC[C@@H]1C=C[C@H](O/N=C(\C)CCN2CCCCc3nc(C)c(C)cc32)[C@H](CO)O1,-11.0%,.,.,.,.,.
C=C(C)Cn1c(SCC(=O)c2ccc(OC)cc2)nc2sc3c(c2c1=O)CCCC3,.,-7.0%,-10.9%,-21.0%[59 µM],.,-13.8%
CCCn1c(SCC(=O)Nc2ccccc2CC)nnc1C(C)C,6.4%,-7.0%,7.0%,-40.2%,2.99µM*,?
COc1ccc(-n2c(Cc3cccn3C)nnc2SCC(=O)Nc2ccccc2C)cc1,-7.9%,8.5%,-37.7%,?,-5.1%,-32.9%
COc1ccc(OCC(=O)Sc2ccc(C)cc2)cc1,-14.6%,282.0%,146.2%,47.1%[59 µM],4.74µM*,120.7%
CCc1ccc(-n2cccc2/C=C2/C(=N)N3C(=NC2=O)SN=C3S(C)(=O)=O)cc1,0.6%,-3.2%,39.8µM*,44.7µM*,13.4µM*,56.2µM*
SMILES,Sfp PPTase inh,HP1b chromo inh,BAZ2B inh,G9a inh,PLK1 PBD block,JMJD2A Tudor inh
CCOc1ccc(NC(=S)NNC(=S)Nc2cccc(C(F)(F)F)c2)cc1,35.5µM*,-2.0%,?,.,?,-24.5%
CCc1ccc(N=C2NC(=O)/C(=C/c3ccc(OCC(=O)O)cc3)S2)cc1,14.9%,4.4%,50.1µM*,50.1µM*,-28.7%,?
O=C1NC(=Nc2ccccc2)S/C1=C\c1cccn1-c1ccccc1,-14.6%,-4.8%,?,?,-9.9%,?
O=C(O)c1ccccc1C=NNc1ccccn1,.,10.4%,.,.,1.8%,28.2µM*
Cc1ccc(OCC(=O)NNC(=O)c2cc(S(=O)(=O)N(C)C)ccc2N2CCCC2)cc1,.,.,.,.,2.9%,.
Cc1c(NS(=O)(=O)c2cc(C(=O)NCCN(C)C)ccc2Cl)c(=O)n(-c2ccccc2)n1C,10.7%,10.5%,79.4µM*,?,-2.4%,?
CCOCc1nnc(NC(=O)c2cc(OC)cc(OC)c2)s1,-12.5%,21.1%,-16.0%,31.6µM*,-7.1%,-27.1%
CN1C(=O)/C(=C2\SC(=S)N(CC3CCCO3)C2=O)c2ccccc21 (configuration not stated),18.7%,.,-33.2%,?,.,.
Oc1c(Cl)cc(Oc2cc(Cl)c(O)c(CN3CCOCC3)c2)cc1CN1CCOCC1,.,?,.,.,-8.2%,?
CCc1ccc([C@@H]2CC=C(C(=O)O)[C@H](c3ccc(C(C)(C)C)cc3)N2S(=O)(=O)c2ccc(C)cc2)cc1,.,11.4%,.,.,23.8µM*,?
CSc1sccc1/C=N/O,10.5%,16.5%,-7.7%,35.2%,-0.1%,9.7%
Cc1ccc(C(=O)NC(=S)NNC(=O)c2ccccc2[N+](=O)[O-])cc1,44.7µM*,-25.6%,2.5%,8.91µM*,?,56.2µM*

# Bioassay records deposited in PubChem BioAssay by National Center for Advancing Translational Sciences (NCATS).
